Test results published in PubChem BioAssay (NCATS).
Results filed as inconclusive are left out. Activity calls are given as the source filed them. Unless noted, calls come from the whole dose curve.

Experiments:
[1] = qHTS assay for small molecule agonists of the antioxidant response element (ARE) signaling pathway (AID 651741; active = well fitted activation curve with a large enough effect in the signal ratio; the % refers to the signal ratio; note: % of control where 0% means no effect); settings: HepG2 ARE-bla reporter, beta-lactamase FRET ratio, 16 h; series mostly up to 96 µM
From the text: National Center for Advancing Translational Sciences [NCATS]
NIH Chemical Genomics Center [NCGC]
U.S. Environmental Protection Agency [EPA]
National Institutes of Environmental Health Sciences [NIEHS]
National Toxicology Program [NTP]
Oxidative stress has been implicated in the pathogenesis of a variety of diseases ranging from cancer to neurodegeneration. The antioxidant response element (ARE) signaling pathway plays an important role in the amelioration of oxidative stress. The CellSensor ARE-bla HepG2 cell line (Invitrogen) can be used for analyzing the Nrf2/antioxidant response signaling pathway. Nrf2 (NF-E2-related factor 2) and Nrf1 are transcription factors that bind to AREs and activate these genes. The CellSensor ARE-bla Hep G2 cell line contains a beta-lactamase reporter gene under control of the Antioxidant Response Element (ARE) stably integrated into HepG2 cells. The activation of the report gene under culture conditions can be detected by fluorescence intensity. This cell line can be used to screen chemicals in a 1536-well plate format and to identify agonists that induce oxidative stress.
The ARE-bla cells were dispensed at 2,000 cells/5 ul/well in 1536-well black wall/clear bottom plates using a Multidrop dispenser. After the assay plates were incubated at a 37 C/5% CO2 incubator for 5 hours, 23 nL of compounds dissolved in DMSO, positive controls or DMSO only was transferred to the assay plate by a pin tool. The plates were incubated at 37 C for 16 hours. After 1 uL of LiveBLAzer B/G FRET substrate was added using a Flying Reagent Dispenser, the plates were incubated at room temperature for 2 hours, and fluorescence intensity was measured by an Envision plate reader.

[2] = qHTS assay for small molecule activators of the p53 signaling pathway (AID 651743; active = well fitted activation curve with a large enough effect in the signal ratio, not every such curve was filed as active; the % refers to the signal ratio; note: % of control where 0% means no effect); settings: HCT-116 p53RE-bla, beta-lactamase FRET ratio, 16 h; stronger effect = higher value
In short: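 p53RE-bla HCT-116 cells with a stably integrated beta-lactamase reporter under p53 response elements were plated, rested 5 hours at 37 C/5% CO2, then exposed to compounds in DMSO for 16 hours at 37 C. LiveBLAzer B/G FRET substrate was read after 2 hours at room temperature.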

[3] = qHTS assay for small molecule activators of the nuclear factor-kappa B (NF-kB) signaling pathway (AID 651749; active = well fitted activation curve with a large enough effect in the signal ratio; the % refers to the signal ratio; note: % of control where 0% means no effect); settings: NF-kB-bla ME-180 cells, beta-lactamase FRET ratio, 16 h; stronger effect = higher value
From the text: National Center for Advancing Translational Sciences [NCATS] NIH Chemical Genomics Center [NCGC] U.S. Environmental Protection Agency [EPA] National Institutes of Environmental Health Sciences [NIEHS] National Toxicology Program [NTP] Assay Overview: Transcription factors and their stimulated target gene expression play pivotal roles across many cellular processes including responses to environmental stimuli. Proper regulation of associated pathways is critical to maintain cell health and function. Constitutive activation of transcription factor pathways has been implicated in tumors as it may block cellular functions such as apoptosis and lead to invasion and metastasis. One important transcription factor that stimulates gene expression in response to cytokines, UV radiation, and other stimuli is nuclear factor-kappa B (NF-kB). To measure activation of the NF-kB pathway, the NF-kB-bla ME-180 cell line stably expressed beta-lactamase reporter gene under the regulation of a NF-kB response element was obtained from Invitrogen. This assay allows measurement of the NF-kB pathway activity induced by compounds in a ME-180 cell line. This system quantitates NF-kB activity using a FRET-based assay system where beta-lactamase expression disrupts FRET, allowing for fluorescent measurement of activity. […]

[4] = qHTS assay for small molecule disruptors of the mitochondrial membrane potential - 1 hr assay (AID 651754); settings: series mostly up to 92.2 µM; note: % is set by controls: 0 for no effect and ±100 for the full control effect; nearly all actives have a fitted effect of over 35% in size
In short: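 HepG2 cells, attached overnight at 37C, were exposed to compound or DMSO vehicle for 1 hr at 37C, 5% CO2, then stained with Mito-MPS dye for 30 min. Red aggregate versus green monomer fluorescence reports membrane potential.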

[5] = qHTS assay for small molecule disruptors of the mitochondrial membrane potential - 5 hr assay (AID 651755); settings: JC-1-type ratio dye; series mostly up to 92.2 µM; note: % is set by controls: 0 for no effect and ±100 for the full control effect; nearly all actives have a fitted effect of over 40% in size
In short: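 HepG2 cells, attached overnight at 37C, were exposed to compound or DMSO for 5 hr at 37C, 5% CO2. Mito-MPS dye was then added for 30 min, and fluorescence read at 490/535 nm (monomers) and 540/590 nm (aggregates).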

[6] = qHTS assay to identify small molecules that stimulate interleukin-8 (IL-8) secretion (AID 651758; active = well fitted activation curve with a large enough effect in the signal ratio; the % refers to the signal ratio; note: 0% is about no effect); settings: HTRF ratio (665/615); series mostly up to 92.2 µM
In short: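 THP-1, 2000 cells/well; cpd 16 h, 37 C; add cryptate + XL665 anti-IL-8 Abs; RT 1-3 h; TR-FRET read.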

[7] = qHTS assay for environmental chemicals that activate the Aryl hydrocarbon Receptor (AhR) signaling pathway (AID 651777; active = well fitted curve in the direction sought with a large enough effect; an effect the other way counts as inactive or inconclusive; note: potency is the fitted concentration of half-maximal effect; nearly all actives have a fitted effect of over 15% in size); settings: 1A2-DRE human hepatoma cells, luciferase, 24 h
In short: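 Following a 24 hr incubation with test chemicals at 37 C and 5% CO2, 1A2-DRE human hepatoma cells received One-Glo reagent; after 30 min at room temperature, luciferase output reflected CYP1A2 induction via AhR.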

[8] = target: Tumor necrosis factor (Homo sapiens) (UniProt P01375); assay: qHTS assay to identify small molecules that stimulate Tumor Necrosis Factor-alpha (TNF-alpha) secretion (AID 651757; active = well fitted curve in the direction sought with a large enough effect in the signal ratio; the % refers to the signal ratio; note: 0% is about no effect); settings: Human cells, HTRF 665/615 ratio; series mostly up to 92.2 µM
In short: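 THP-1 cells were exposed to compounds for 17 hrs at 37 C, after which secreted TNF-alpha was measured by homogeneous HTRF (TR-FRET) using cryptate- and XL665-labeled anti-TNF-alpha antibodies, read after 3 hr at room temperature.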

[9] = S16 Schwann cell PMP22 intronic element firefly luciferase assay (AID 624032; active = well fitted curve in the direction sought with a large enough effect; an effect the other way counts as inactive or inconclusive;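 note: plate controls were DMSO for no effect and PTC124 positive control mean for full effect; nearly all actives have a fitted effect of over 30% in size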); settings: S16 rat Schwann cells, PMP22 element FLuc, 24 h; series mostly up to 57.5 µM
In short: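 Rat S16 Schwann cells stably carrying a PMP22 intronic element-driven Fluc reporter were seeded overnight, then exposed to compounds for 24 h at 37 °C. Luminescence was normalized to PTC124 (positive control) and DMSO (0% activity).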

[10] = S16 Schwann cell PMP22 intronic element beta-lactamase assay (AID 624044); settings: S16 rat Schwann cells, PMP22 element beta-lactamase FRET, 24 h; series mostly up to 38.3 µM;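 note: 0% = DMSO and -100% = potassium clavulanate positive control; nearly all actives have a fitted effect of over 15% in size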
In short: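 Rat S16 Schwann cells with beta-Lac driven by a PMP22 intronic element, compound-treated 24 h at 37 °C. LiveBLAzer FRET B/G read: 460 nm normalized to potassium clavulanate vs DMSO; 535 nm FRET as viability; concentration-effect curves classified.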

Tumor necrosis factor (Homo sapiens), sequence (P01375 whole entry, looked up): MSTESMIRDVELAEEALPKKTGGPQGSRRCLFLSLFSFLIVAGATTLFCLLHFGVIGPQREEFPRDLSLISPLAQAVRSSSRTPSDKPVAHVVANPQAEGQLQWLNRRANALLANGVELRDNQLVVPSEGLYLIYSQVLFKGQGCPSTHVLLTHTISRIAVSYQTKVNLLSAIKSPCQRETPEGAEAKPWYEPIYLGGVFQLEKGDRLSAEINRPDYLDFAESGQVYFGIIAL

COc1ccc(CCC(=O)c2c(O)cc(O[C@@H]3O[C@H](CO)[C@@H](O)[C@H](O)[C@H]3O[C@@H]3O[C@@H](C)[C@H](O)[C@@H](O)[C@H]3O)cc2O)cc1O
inactive: outcome [1] | activation [2] -3.41% | activation [3] -2.14% | outcome [4] | outcome [5] | outcome [6]

O=C(/C=C/C=C/c1ccc2c(c1)OCO2)N1CCCCC1
inactive: outcome [1] | activation [2] -2.18% | activation [3] -1.08%
active: Potency [7] 14.1 µM

C=C1C[C@]23C[C@@]1(O)CC[C@H]2[C@@]12C=C[C@H](O)[C@@](C)(C(=O)O1)[C@H]2[C@@H]3C(=O)O
inactive: outcome [1] | outcome [4] | outcome [5] | outcome [8]

CCc1cccc2c3c([nH]c12)[C@@](CC)(CC(=O)O)OCC3
inactive: outcome [9] | outcome [10]

CCOC(=O)C(CCc1ccccc1)NC(C)C(=O)N1Cc2ccccc2CC1C(=O)O (stereo not drawn)
inactive: outcome [9] | outcome [10]
